Source: the supplement of paper PMC9262897, “Low-cost anti-mycobacterial drug discovery using engineered E. coli” (Nature Communications, 2022)
Counter-ions that a name gives are not always drawn. ± gives the standard deviation of the averaged measurements.

Legend:
Assay in all cases: growth (OD600 after 10 h); higher = more growth (less inhibition)
[1] = tested on: E. coli TESEC Alr+ wild-type control; conditions: compound 0.1 mM; raw OD600 reference: median of DMSO wells 0.241, cell-free background 0.041
Description: (§1)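 TESEC Mtb Alr E. coli, or the Alr+ wild-type control, in 384-well plates with Prestwick library compounds at 0.1 mM and 1% DMSO, across arabinose induction levels of 1E3 to 1E7 nM. Growth is read as OD600 after 10 h at 37 °C in triplicate biological replicates.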

E. coli TESEC Mtb Alr [2] = conditions: compound 0.1 mM
Description: as §1

E. coli TESEC Mtb Asd = conditions: compound 0.1 mM
Description: (§2)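 TESEC E. coli strains in which the native enzyme is deleted and replaced by arabinose-inducible Mtb Asd, DapB, CysH or TrpD, each grown in its selective medium. Strains were screened against the Prestwick library at 0.1 mM and 1% DMSO in 384-well format at low and high arabinose induction. Growth is read as OD600 after 10 h in triplicate.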

E. coli TESEC Mtb DapB = conditions: compound 0.1 mM
Description: as §2

E. coli TESEC Mtb Alr [3] = conditions: compound 0.1 mM; remark: listed apart in the source
Description: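 TESEC Mtb Alr E. coli (ΔaraC ΔtolC ΔentC Δalr ΔdadX, arabinose-inducible Mtb Alr) or the Alr+ wild-type control strain, grown in defined M9-fructose medium without D-alanine in 96-well plates with Prestwick library compounds at 0.1 mM and 1% DMSO. Low Alr induction is 0.1 µM arabinose and high induction is 10 mM arabinose.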

[4] = arabinose 1000 nM, raw OD600 reference: median of DMSO wells 0.294, cell-free background 0.041
[5] = arabinose 10000 nM, raw OD600 reference: median of DMSO wells 0.264, cell-free background 0.041
[6] = arabinose 100000 nM, raw OD600 reference: median of DMSO wells 0.201, cell-free background 0.041
[7] = arabinose 1000000 nM, raw OD600 reference: median of DMSO wells 0.193, cell-free background 0.041
[8] = arabinose 10000000 nM, raw OD600 reference: median of DMSO wells 0.146, cell-free background 0.041
[9] = arabinose induction (level): High, raw OD600 reference: median of DMSO wells 0.331, cell-free background 0.041
[10] = arabinose induction (level): Low, raw OD600 reference: median of DMSO wells 0.417, cell-free background 0.041
[11] = arabinose induction (level): High, raw OD600 reference: median of DMSO wells […], cell-free background 0.041
[12] = arabinose induction (level): Low, raw OD600 reference: median of DMSO wells 0.227, cell-free background 0.041
[13] = arabinose 100 nM, raw OD600 reference: median of DMSO wells 0.413, cell-free background 0.052
[14] = arabinose 10000000 nM, raw OD600 reference: median of DMSO wells […], cell-free background 0.052

Row | Compound | growth [1] | growth (E. coli TESEC Mtb Alr [2]; [4]) | growth (E. coli TESEC Mtb Alr [2]; [5]) | growth (E. coli TESEC Mtb Alr [2]; [6]) | growth (E. coli TESEC Mtb Alr [2]; [7]) | growth (E. coli TESEC Mtb Alr [2]; [8]) | growth (E. coli TESEC Mtb Asd; [9]) | growth (E. coli TESEC Mtb Asd; [10]) | growth (E. coli TESEC Mtb DapB; [11]) | growth (E. coli TESEC Mtb DapB; [12]) | growth (E. coli TESEC Mtb Alr [3]; [13]) | growth (E. coli TESEC Mtb Alr [3]; [14])
1 | CN[C@H]1CC[C@@H](c2ccc(Cl)c(Cl)c2)c2ccccc21 [Sertraline] | 0.0407 ± 0.00036 | 0.0417 ± 0.0013 | 0.0403 ± 0.0019 | 0.0432 ± 0.0016 | 0.0393 ± 0.0007 | 0.0414 ± 0.00047 | 0.0545 ± 0.0057 | 0.0508 ± 0.0037 | 0.0504 ± 0.00093 | 0.0522 ± 0.0014 | 0.392 ± 0.036 | 0.0517 ± 0.00092
2 | O=C(CCCN1CCN(c2ccccn2)CC1)c1ccc(F)cc1 [Azaperone] | 0.192 ± 0.0058 | 0.2624 ± 0.0023 | 0.294 ± 0.0053 | 0.164 ± 0.013 | 0.177 ± 0.0089 | 0.146 ± 0.0043 | 0.217 ± 0.017 | 0.326 ± 0.029 | 0.194 ± 0.0048 | 0.264 ± 0.05 | 0.423 ± 0.0076 | 0.304 ± 0.01
3 | COc1ccc2cc(CCC(C)=O)ccc2c1 [Nabumetone] | 0.168 ± 0.0082 | 0.208 ± 0.028 | 0.2236 ± 0.0013 | 0.152 ± 0.012 | 0.109 ± 0.0058 | 0.14 ± 0.0083 | 0.304 ± 0.073 | 0.247 ± 0.04 | 0.175 ± 0.0022 | 0.187 ± 0.0098 | 0.399 ± 0.01 | 0.297 ± 0.017
4 | CCN(CC)CCCC(C)Nc1ccnc2cc(Cl)ccc12 (stereo not drawn) [Chloroquine diphosphate] | 0.236 ± 0.0047 | 0.338 ± 0.0096 | 0.2486 ± 0.0011 | 0.235 ± 0.025 | 0.176 ± 0.0044 | 0.163 ± 0.0047 | 0.253 ± 0.047 | 0.246 ± 0.029 | 0.201 ± 0.026 | 0.226 ± 0.047 | 0.412 ± 0.014 | 0.328 ± 0.02
5 | C[C@]12CCC(=O)C=C1C=C[C@@H]1[C@@H]2CC[C@@]2(C)[C@H]1CC[C@@]21CCC(=O)O1 [Canrenone] | 0.129 ± 0.0013 | 0.139 ± 0.0075 | 0.097 ± 0.0013 | 0.131 ± 0.0077 | 0.0738 ± 0.0044 | 0.126 ± 0.0083 | 0.217 ± 0.055 | 0.227 ± 0.042 | 0.139 ± 0.011 | 0.174 ± 0.0092 | 0.363 ± 0.0069 | 0.144 ± 0.031
6 | CC1(C)OC(=O)NC1=O [Dimethadione] | 0.243 ± 0.0066 | 0.295 ± 0.016 | 0.2697 ± 0.0012 | 0.191 ± 0.017 | 0.184 ± 0.0086 | 0.139 ± 0.0053 | 0.292 ± 0.005 | 0.414 ± 0.022 | 0.182 ± 0.0086 | 0.199 ± 0.05 | 0.406 ± 0.017 | 0.347 ± 0.011
7 | C=C1c2c(Cl)ccc(O)c2C(O)=C2C(=O)[C@]3(O)C(O)=C(C(N)=O)C(=O)[C@@H](N(C)C)[C@@H]3[C@@H](O)[C@H]12.O=C(O)c1cc(S(=O)(=O)O)ccc1O [Meclocycline sulfosalicylate] | 0.0437 ± 0.0018 | 0.0465 ± 0.0035 | 0.04467 ± 0.00042 | 0.047 ± 0.001 | 0.04453 ± 0.00031 | 0.0463 ± 0.0019 | 0.0721 ± 0.0074 | 0.0594 ± 0.0053 | 0.156 ± 0.089 | 0.05473 ± 0.00042 | 0.0611 ± 0.00062 | 0.0561 ± 0.00065
8 | Cn1cnc([N+](=O)[O-])c1Sc1ncnc2[nH]cnc12 [Azathioprine] | 0.126 ± 0.017 | 0.0771 ± 0.0059 | 0.0744 ± 0.0045 | 0.0829 ± 0.005 | 0.0691 ± 0.0013 | 0.0849 ± 0.0021 | 0.347 ± 0.045 | 0.261 ± 0.043 | 0.202 ± 0.016 | 0.226 ± 0.019 | 0.312 ± 0.029 | 0.175 ± 0.0061
9 | CC(N)C12CC3CC(CC(C3)C1)C2 (stereo not drawn) [Rimantadine Hydrochloride] | 0.228 ± 0.0089 | 0.293 ± 0.0047 | 0.2629 ± 0.0005 | 0.207 ± 0.025 | 0.18 ± 0.0024 | 0.151 ± 0.006 | 0.209 ± 0.019 | 0.497 ± 0.07 | 0.195 ± 0.021 | 0.232 ± 0.025 | 0.407 ± 0.009 | 0.345 ± 0.011
10 | C/C(=C(\CCOP(=O)(O)O)SC(=O)c1ccccc1)N(C=O)Cc1cnc(C)nc1N [Benfotiamine] | 0.2481 ± 0.0011 | 0.317 ± 0.014 | 0.257 ± 0.0029 | 0.205 ± 0.019 | 0.186 ± 0.006 | 0.141 ± 0.0056 | 0.352 ± 0.068 | 0.41 ± 0.11 | 0.188 ± 0.0089 | 0.224 ± 0.032 | 0.404 ± 0.0067 | 0.359 ± 0.0094
11 | CC[N+](C)(C)c1cccc(O)c1 [Edrophonium chloride] | 0.258 ± 0.011 | 0.294 ± 0.012 | 0.266 ± 0.004 | 0.227 ± 0.03 | 0.192 ± 0.012 | 0.144 ± 0.0031 | 0.384 ± 0.013 | 0.403 ± 0.013 | 0.203 ± 0.017 | 0.27 ± 0.098 | 0.401 ± 0.015 | 0.346 ± 0.029
12 | Cc1nc2ccccn2c(=O)c1CCN1CCC(C(=O)c2ccc(F)cc2)CC1 [Pirenperone] | 0.208 ± 0.0042 | 0.272 ± 0.0064 | 0.268 ± 0.013 | 0.208 ± 0.043 | 0.178 ± 0.0069 | 0.147 ± 0.007 | 0.352 ± 0.045 | 0.395 ± 0.089 | 0.223 ± 0.0088 | 0.23 ± 0.037 | 0.408 ± 0.011 | 0.312 ± 0.023
13 | Cc1cc(N)c2ccccc2[n+]1CCCCCCCCCC[n+]1c(C)cc(N)c2ccccc21 [Dequalinium dichloride] | 0.048 ± 0.0004 | 0.04803 ± 0.00032 | 0.0469 ± 0.00052 | 0.04963 ± 0.00015 | 0.0458 ± 0.00071 | 0.049 ± 0.0001 | 0.0691 ± 0.0051 | 0.0634 ± 0.006 | 0.0601 ± 0.004 | 0.0586 ± 0.0011 | 0.0979 ± 0.005 | 0.0648 ± 0.0024
14 | CC1c2cccc(O)c2C(O)=C2C(=O)C3(O)C(O)=C(C(N)=O)C(=O)C(N(C)C)C3C(O)C21 (stereo not drawn) [Doxycycline hydrochloride] | 0.0447 ± 0.00093 | 0.0433 ± 0.002 | 0.0456 ± 0.001 | 0.04713 ± 0.00031 | 0.0487 ± 0.0075 | 0.0461 ± 0.0007 | 0.0572 ± 0.0053 | 0.0534 ± 0.0016 | 0.0563 ± 0.00081 | 0.0531 ± 0.0036 | 0.0647 ± 0.0031 | 0.0602 ± 0.0014
